A number with no mark means an inactive call. For some assays here: Results with a measured potency or affinity are listed apart. The source made the active and inactive calls. Unless noted, how the calls were made is not given here.
Key:
[1] = antimalarial activity against Dd2 strain (AID 2302;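 active means growth inhibition above 50% at the single 2 µM test dose, taken to imply half-maximal potency below 2 µM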;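 further: 0% = DMSO untreated growth and 100% = chloroquine plus artemisinin killed control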); conditions: P. falciparum Dd2 in RBCs, LDH growth readout, 72 h; at 2 µM; hits give high values
[2] = human hepatoma cell viability loss – ATP luminescence, cytotoxicity control for P. falciparum antimalarial project, primary screen (AID 2303;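 active means inhibition above 50%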;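 further: 0% = DMSO wells and 100% = digitonin-killed cells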); conditions: HepG2 viability, 24-48 h, at 10 µM, hits give high values
[3] = biological target: L-lactate dehydrogenase (Plasmodium falciparum (isolate CDC / Honduras)) (UniProt Q27743); experiment: PfLDH activity inhibition – cell lysate, 3D7 strain, counter-screen for P. falciparum growth inhibition project (AID 2304);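 further: 0% = vehicle and 100% = reference inhibitor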; conditions: P. falciparum 3D7 crude extract, LDH APAD/NBT absorbance; at 2 µM; hits give high values
Chain of L-lactate dehydrogenase (Plasmodium falciparum (isolate CDC / Honduras)) (Q27743 whole entry, looked up): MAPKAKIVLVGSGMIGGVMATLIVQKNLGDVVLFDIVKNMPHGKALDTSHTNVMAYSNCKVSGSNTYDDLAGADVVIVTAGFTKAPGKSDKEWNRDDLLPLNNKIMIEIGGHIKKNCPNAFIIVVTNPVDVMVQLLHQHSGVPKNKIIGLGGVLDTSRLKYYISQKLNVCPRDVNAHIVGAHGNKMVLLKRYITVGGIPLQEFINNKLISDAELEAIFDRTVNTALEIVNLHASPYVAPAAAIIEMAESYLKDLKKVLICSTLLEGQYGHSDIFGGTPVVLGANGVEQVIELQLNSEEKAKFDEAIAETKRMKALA

[4] = inhibition of 3D7 malaria parasite growth – strain 3D7 (AID 2306);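 further: 0% = DMSO wells and 100% = chloroquine plus artemisinin control wells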; conditions: P. falciparum 3D7 erythrocytic growth, LDH absorbance, 72 h; at 2 µM; hits give high values
[5] = biological target: Calcium-dependent protein kinase 1 (Plasmodium falciparum (isolate 3D7)) (UniProt P62344); experiment: PfCDPK1 kinase inhibitors, biochemical, TCAMS library (AID 1159585; cut-off not given, nearly all actives have IC50 up to about 0.98 µM;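 further: inhibitors leave more ATP so luminescence rises with inhibition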); conditions: recombinant PfCDPK1, Kinase-Glo ATP depletion luminescence
Chain of Calcium-dependent protein kinase 1 (Plasmodium falciparum (isolate 3D7)) (P62344 whole entry, looked up): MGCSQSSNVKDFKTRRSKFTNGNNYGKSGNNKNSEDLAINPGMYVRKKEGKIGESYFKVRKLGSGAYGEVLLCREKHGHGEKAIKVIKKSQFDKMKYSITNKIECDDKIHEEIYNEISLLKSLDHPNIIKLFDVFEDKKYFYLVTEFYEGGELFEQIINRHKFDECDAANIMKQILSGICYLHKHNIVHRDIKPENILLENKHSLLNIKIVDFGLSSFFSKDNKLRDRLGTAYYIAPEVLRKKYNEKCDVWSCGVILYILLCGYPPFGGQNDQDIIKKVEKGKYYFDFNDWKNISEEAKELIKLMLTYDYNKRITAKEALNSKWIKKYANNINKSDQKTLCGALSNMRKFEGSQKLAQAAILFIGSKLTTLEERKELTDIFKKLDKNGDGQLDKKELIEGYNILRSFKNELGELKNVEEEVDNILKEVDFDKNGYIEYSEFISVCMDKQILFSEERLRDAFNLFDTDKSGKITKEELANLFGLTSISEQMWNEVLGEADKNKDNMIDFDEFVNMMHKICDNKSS

[6] = biological target: Plasmodium falciparum protein kinase 6 (PK6, PF3D7_1337100) (UniProt Q8IDW1); experiment: PfPK6 kinase inhibitors, biochemical, TCAMS library (AID 1159586); conditions: recombinant PfPK6, Kinase-Glo ATP depletion luminescence
Chain of Plasmodium falciparum protein kinase 6 (PK6, PF3D7_1337100) (Q8IDW1 1-305): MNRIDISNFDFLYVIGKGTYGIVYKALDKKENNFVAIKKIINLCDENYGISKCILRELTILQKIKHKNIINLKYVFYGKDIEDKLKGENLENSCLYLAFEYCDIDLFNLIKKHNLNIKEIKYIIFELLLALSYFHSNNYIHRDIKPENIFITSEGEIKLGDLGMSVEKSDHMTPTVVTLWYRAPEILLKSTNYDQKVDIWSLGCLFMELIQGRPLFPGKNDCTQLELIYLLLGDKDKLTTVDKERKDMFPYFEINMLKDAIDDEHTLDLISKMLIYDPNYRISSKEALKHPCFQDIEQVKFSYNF

[7] = biological target: Protein kinase 7 (PK7), Plasmodium falciparum 3D7 (PF3D7_0213400) (UniProt Q7YTF7); experiment: inhibition of Plasmodium PK7 catalytic activity – biochemical, TCAMS antimalarial set, Kinase-Glo luminescence (AID 1159587); conditions: recombinant PfPK7, Kinase-Glo ATP depletion luminescence
Chain of Protein kinase 7 (PK7), Plasmodium falciparum 3D7 (PF3D7_0213400) (Q7YTF7 1-343): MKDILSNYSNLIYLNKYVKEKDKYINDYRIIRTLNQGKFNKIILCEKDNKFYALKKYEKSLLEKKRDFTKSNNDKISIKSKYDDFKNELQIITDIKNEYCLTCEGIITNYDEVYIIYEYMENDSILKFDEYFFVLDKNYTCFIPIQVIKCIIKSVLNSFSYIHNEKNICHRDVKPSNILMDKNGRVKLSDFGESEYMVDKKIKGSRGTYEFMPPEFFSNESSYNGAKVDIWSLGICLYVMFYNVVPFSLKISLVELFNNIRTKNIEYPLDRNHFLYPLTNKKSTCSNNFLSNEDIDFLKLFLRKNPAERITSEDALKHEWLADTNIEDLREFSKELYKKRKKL

[8] = biological target: Calcium-dependent protein kinase 4 (Plasmodium falciparum (isolate 3D7)) (UniProt Q8IBS5); experiment: PfCDPK4 kinase inhibitors, biochemical, TCAMS library (AID 1159588; cut-off not given, nearly all actives have IC50 up to about 0.91 µM); conditions: recombinant PfCDPK4, Kinase-Glo ATP depletion luminescence
Chain of Calcium-dependent protein kinase 4 (Plasmodium falciparum (isolate 3D7)) (Q8IBS5 whole entry, looked up): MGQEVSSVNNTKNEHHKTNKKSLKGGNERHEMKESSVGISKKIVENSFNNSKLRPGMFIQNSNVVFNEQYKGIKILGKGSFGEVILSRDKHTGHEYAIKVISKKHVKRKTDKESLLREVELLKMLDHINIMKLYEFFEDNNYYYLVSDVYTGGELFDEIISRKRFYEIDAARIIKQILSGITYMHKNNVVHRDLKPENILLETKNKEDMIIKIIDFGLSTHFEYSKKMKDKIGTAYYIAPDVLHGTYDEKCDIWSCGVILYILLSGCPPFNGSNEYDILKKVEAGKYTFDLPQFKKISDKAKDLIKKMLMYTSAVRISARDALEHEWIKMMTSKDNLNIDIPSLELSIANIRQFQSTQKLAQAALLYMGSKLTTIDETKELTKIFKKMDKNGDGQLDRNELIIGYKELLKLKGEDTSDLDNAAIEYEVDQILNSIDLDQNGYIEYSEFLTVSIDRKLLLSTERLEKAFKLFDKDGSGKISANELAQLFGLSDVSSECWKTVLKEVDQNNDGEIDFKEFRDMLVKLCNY

SMILES	growth inhibition [1]	inhibition [2]	inhibition [3]	growth inhibition [4]	outcome [5]	outcome [6]	outcome [7]	outcome [8]
COc1cccc(Nc2nc(Nc3cccc(C#N)c3)cc(-c3ccncc3)n2)c1	46%	28%	1%	100% (active)	inactive	inactive	inactive	inactive
COc1ccc(CCNc2nc(NCCc3cnc[nH]3)nc(NCc3cccc4ccccc34)n2)cc1OC	16%	2%	3%	98% (active)	inactive	inactive	inactive	inactive
CCC(=O)Nc1cc(=O)[nH]c2nc(-c3ccc(Cl)cc3)nn12	62% (active)	3%	-11%	84% (active)	inactive	inactive	inactive	inactive
CSc1ccc2ccccc2c1CCNCCCCNCCc1c(SC)ccc2ccccc12	60% (active)	99% (active)	3%	101% (active)	inactive	inactive	inactive	inactive
Cc1ccc(N(CCC(=N)N)Cc2ccccc2)cc1	95% (active)	6%	-3%	96% (active)	inactive	inactive	inactive	inactive
CC(CCCCCC(=O)Nc1ccc(CC(C)NCCc2cccc(Cl)c2)cc1)NCCc1cccc(Cl)c1 (stereo not given)	37%	99% (active)	1%	91% (active)	inactive	inactive	inactive	inactive
CC(C)N1CCN(C(CN2CCN(CCCOc3ccccc3-c3ccccc3)CC2)c2ccc(F)cc2)CC1 (stereo not given)	96% (active)	98% (active)	5%	100% (active)	inactive	inactive	inactive	inactive
NC(N)=NCCCN(Cc1ccccc1)c1ccc(Cl)cc1	98% (active)	-9%	-7%	100% (active)	inactive	inactive	inactive	inactive
CCCC(CNCc1cccc(I)c1)CNc1cc(=O)c2ccccc2[nH]1 (stereo not given)	96% (active)	-3%	7%	100% (active)	inactive	inactive	inactive	inactive
COc1ccc2ncc(Cl)c(CCN3C[C@H](CNCc4ccc5c(n4)NC(=O)CS5)[C@H](O)C3)c2n1	16%	2%	3%	94% (active)	inactive	inactive	inactive	inactive
Cc1cc([N+](=O)[O-])ccc1N1CCN(CCCCNC(=O)c2ccc(NC(=O)c3ccc(Cl)cc3)cc2)CC1	-1%	33%	2%	92% (active)	inactive	inactive	inactive	inactive
Cc1cc(Nc2ncc3c(n2)N(C2CCC2)CC3)ccc1N1CCN(C)CC1	100% (active)	27%	-2%	101% (active)	inactive	inactive	inactive	inactive
COc1ccc(Cn2c(Nc3cccc(C(F)(F)F)c3)nc3ccc(C(=O)NCCN4CCCC4)cc32)cc1Cl	6%	14%	2%	100% (active)	inactive	inactive	inactive	inactive
Cc1cccc2[nH]c(-c3cccc(-c4ccc(C(=O)N5CCCCC5C(C)O)cc4)c3)nc12 (stereo not given)	91% (active)	26%	-2%	100% (active)	inactive	inactive	inactive	inactive
CN(CCC1CCN(C(=O)/C=C/c2ccc(Cl)c(Cl)c2)CC1)C1CCC(c2c[nH]c3ccccc23)CC1 (stereo not given)	9%	57% (active)	-5%	87% (active)	inactive	inactive	inactive	inactive
CC(C)(C(=O)Nc1ccc(N2CCC3(CCCN(CC4CC4)C3)CC2)c(Cl)c1)c1cccc(C(F)(F)F)c1	0%	27%	4%	92% (active)	inactive	inactive	inactive	inactive
CC(C)N1CCC(N(Cc2ccc(-c3ccc(Cl)cc3)cc2)C(=O)Cn2c(CCc3cccc(F)c3F)cc(=O)c3ccccc32)CC1	73% (active)	62% (active)	4%	96% (active)	inactive	inactive	inactive	inactive
CN1CCN(Cc2cc3cc(NC(=O)/C=C/c4cccc(Cl)c4)ccc3s2)CC1	72% (active)	54% (active)	1%	100% (active)	inactive	inactive	inactive	inactive
CNC(=O)c1ccccc1Nc1nc(Nc2cccnc2)ncc1C	90% (active)	17%	1%	93% (active)	inactive	inactive	inactive	inactive
CN(C)CC1c2[nH]c3ccccc3c2CCN1C(=O)Nc1ccc(Cl)c(Cl)c1 (stereo not given)	32%	99% (active)	-6%	90% (active)	inactive	inactive	inactive	inactive

SMILES	growth inhibition [1]	inhibition [2]	inhibition [3]	growth inhibition [4]	outcome [5]	outcome [6]	outcome [7]	outcome [8]
COc1ccc(S(=O)(=O)NCCCC2CCN(CCCCCNC(=O)C=Cc3ccc(Cl)c(Cl)c3)CC2)cc1	12%	24%	0%	85% (active)	inactive	inactive	inactive	inactive
CCc1cn2c3c(cc(C(=O)N[C@@H](Cc4cc(F)cc(F)c4)[C@H](O)CNC4CCOCC4)cc13)N(C)S(=O)(=O)CC2	98% (active)	1%	-7%	98% (active)	inactive	inactive	inactive	inactive
O=C(NC1CCC1)C1CCN(C(c2ccc(Cl)cc2)c2ccc(Cl)cc2)CC1	70% (active)	6%	8%	95% (active)	inactive	inactive	inactive	inactive
O=[N+]([O-])c1ccc2nccnc2c1	0%	-2%	-1%	97% (active)	inactive	inactive	inactive	inactive
CC(C)Oc1cc2c(cc1NS(=O)(=O)c1ccc(-c3ccc(Cl)cc3)cc1F)CCN(C)CC2	2%	29%	-1%	88% (active)	inactive	inactive	inactive	inactive
CC1CCCCN1Cc1cccc(-c2c[nH]c3nc(NC4CCCC4)ncc23)c1 (stereo not given)	14%	-1%	-2%	93% (active)	inactive	inactive	inactive	inactive
FC(F)(F)c1cc(Nc2ccc(Oc3ccccc3)cc2)c2cc(-c3ccncc3)ccc2n1	70% (active)	-12%	-2%	102% (active)	inactive	inactive	inactive	inactive
Cc1c(Br)cc2[nH]c(-c3ccc(C(=O)NC4CCN(Cc5ccccc5)CC4)cc3)nc2c1C	98% (active)	4%	1%	102% (active)	inactive	inactive	inactive	inactive
Cc1cc(F)ccc1Nc1nc(N(C)c2ccccc2)c2cc(OCCN(C)C)ccc2n1	55% (active)	37%	3%	94% (active)	inactive	inactive	inactive	inactive
O=C(NC1CCN(Cc2cccc(C(F)(F)F)c2)CC1)c1ccc(-c2cccc(C(F)(F)F)c2)s1	54% (active)	36%	-2%	94% (active)	inactive	inactive	inactive	inactive
O=S(=O)(NC1CCN(c2ccnc3cc(Cl)ccc23)C1)c1cccc(F)c1 (stereo not given)	88% (active)	19%	5%	98% (active)	inactive	inactive	inactive	inactive
O=C(Nc1cc(C(F)(F)F)ccc1-n1cncn1)C1(c2ccccc2)CC1	100% (active)	11%	3%	100% (active)	inactive	inactive	inactive	inactive
CCCC(CNCc1ccccc1)CNc1cc(=O)c2ccccc2[nH]1 (stereo not given)	21%	2%	3%	86% (active)	inactive	inactive	inactive	inactive
COc1ccc(Oc2ccc(-c3c(C)[nH]c(C)c(Cl)c3=O)cc2)cc1	97% (active)	-2%	-3%	97% (active)	inactive	inactive	inactive	inactive
COc1ccc(CCN(C)CCCOc2ccc(NC(=O)c3cccc4c(=O)c5ccccc5[nH]c34)cc2)cc1OC	45%	80% (active)	1%	94% (active)	inactive	inactive	inactive	inactive
O=c1cc(NCCCNCc2cccc3c2OC(F)(F)O3)[nH]c2ccccc12	15%	4%	7%	88% (active)	inactive	inactive	inactive	inactive
Cc1nnc2c(NC(=O)NC(C)C)cc3cc(-c4ccc(CN5CCCCC5)cc4)ccc3n12	8%	70% (active)	1%	87% (active)	inactive	inactive	inactive	inactive
O=C(c1cccc(Br)c1)N1CCN(c2ccc([N+](=O)[O-])c(NC3CC3)c2)CC1	100% (active)	5%	3%	99% (active)	inactive	inactive	inactive	inactive
Cc1cc(OCC2CCCN(c3ncc(C(=O)NC4CC4)cc3Cl)C2)ccc1F (stereo not given)	68% (active)	3%	-1%	88% (active)	inactive	inactive	inactive	inactive
CC(C)CCNC(=O)C1Cc2c([nH]c3ccc(Br)cc23)C2(CCN(Cc3ccccc3)CC2)N1 (stereo not given)	68% (active)	100% (active)	-3%	96% (active)	inactive	inactive	inactive	inactive

Source: PubChem BioAssay
